Data on 1 sequence can be found in paper PMC7862700, “An all-to-all approach to the identification of sequence-specific readers for epigenetic DNA modifications on cytosine”.

Test in all cases: DAPPL (digital affinity profiling via proximity ligation, sequencing); 10 mM Tris-HCl pH 7.5, 50 mM NaCl, 1 mM DTT, 4% glycerol, room temperature, 30 min; GST-TFs on glutathione beads, 16-mer random dsDNA library, 0.1% formaldehyde crosslink after washing; high values mean tight binding
Assay [1] deals with T1, FEV (Homo sapiens, UniProt Q99581 1-238).
T1 sequence: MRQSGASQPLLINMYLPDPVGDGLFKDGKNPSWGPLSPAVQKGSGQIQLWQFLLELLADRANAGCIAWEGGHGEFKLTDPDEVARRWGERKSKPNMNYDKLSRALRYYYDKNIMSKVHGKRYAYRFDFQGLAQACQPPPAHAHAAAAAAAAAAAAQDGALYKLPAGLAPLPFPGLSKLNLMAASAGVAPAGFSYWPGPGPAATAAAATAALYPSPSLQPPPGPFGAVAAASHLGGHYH
As to conditions: protein: recombinant; tags: N-terminal GST; dsDNA, one strand shown. The gist of the method:
(§1)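 Binding signal is each hexamer's read frequency for a factor divided by its frequency in the tag-only sample. The factors were GST-fused human transcription factors from yeast, captured on glutathione beads, DNA-barcoded and pooled with that sample. Pools were incubated with 200 nmole of a random double-stranded 16-mer DNA library in Tris/NaCl/DTT/glycerol buffer at room temperature for 30 min, then washed, crosslinked with 0.1% formaldehyde, proximity-ligated with BsaI/T4 ligase (1 h, 37 °C), PCR-amplified and sequenced on an Illumina NextSeq500.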

Assay [2] has as its target ETV5 (Homo sapiens, UniProt P41161 1-510). As to conditions: protein: recombinant; tags: N-terminal GST; dsDNA, one strand shown. The gist of the method: as §1
For assay [3], the target named is HSF1 (Homo sapiens, UniProt Q00613 1-529). As to conditions: protein: recombinant; tags: N-terminal GST; chain copies: 3; dsDNA, one strand shown. The gist of the method: as §1
HSF1, sequence (Q00613 whole entry): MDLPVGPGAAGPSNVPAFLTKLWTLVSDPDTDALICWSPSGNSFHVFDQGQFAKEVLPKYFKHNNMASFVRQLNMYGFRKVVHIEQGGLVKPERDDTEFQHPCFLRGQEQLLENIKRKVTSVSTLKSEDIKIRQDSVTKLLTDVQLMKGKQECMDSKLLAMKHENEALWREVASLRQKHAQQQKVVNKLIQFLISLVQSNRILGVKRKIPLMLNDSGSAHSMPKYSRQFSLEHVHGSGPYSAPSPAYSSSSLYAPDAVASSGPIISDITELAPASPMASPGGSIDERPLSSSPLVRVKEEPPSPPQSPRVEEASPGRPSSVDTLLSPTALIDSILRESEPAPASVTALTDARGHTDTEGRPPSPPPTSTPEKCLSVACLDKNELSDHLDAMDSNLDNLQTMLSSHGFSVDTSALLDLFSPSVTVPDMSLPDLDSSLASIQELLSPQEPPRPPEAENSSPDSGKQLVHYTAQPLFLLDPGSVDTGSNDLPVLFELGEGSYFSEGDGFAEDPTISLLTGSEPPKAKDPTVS
Assay [4] addresses T2, SPIC (Homo sapiens, UniProt Q8N5J4 1-248).
T2 sequence: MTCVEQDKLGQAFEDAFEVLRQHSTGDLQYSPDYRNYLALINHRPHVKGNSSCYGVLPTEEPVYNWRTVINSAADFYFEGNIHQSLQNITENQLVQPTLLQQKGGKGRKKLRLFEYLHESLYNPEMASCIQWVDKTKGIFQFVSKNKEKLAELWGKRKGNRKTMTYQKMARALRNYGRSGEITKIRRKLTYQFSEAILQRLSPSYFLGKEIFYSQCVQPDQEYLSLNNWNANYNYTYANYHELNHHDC
As to conditions: protein: recombinant; tags: N-terminal GST; dsDNA, one strand shown. The gist of the method: as §1

Assay [5] has as its target ELF4 (Homo sapiens, UniProt Q99607 1-663). The settings on record: protein: recombinant; tags: N-terminal GST; dsDNA, one strand shown. The gist of the method:
as §1

The target in assay [6] is T3, ELK4 (Homo sapiens, UniProt P28324-2 1-405).
T3 sequence: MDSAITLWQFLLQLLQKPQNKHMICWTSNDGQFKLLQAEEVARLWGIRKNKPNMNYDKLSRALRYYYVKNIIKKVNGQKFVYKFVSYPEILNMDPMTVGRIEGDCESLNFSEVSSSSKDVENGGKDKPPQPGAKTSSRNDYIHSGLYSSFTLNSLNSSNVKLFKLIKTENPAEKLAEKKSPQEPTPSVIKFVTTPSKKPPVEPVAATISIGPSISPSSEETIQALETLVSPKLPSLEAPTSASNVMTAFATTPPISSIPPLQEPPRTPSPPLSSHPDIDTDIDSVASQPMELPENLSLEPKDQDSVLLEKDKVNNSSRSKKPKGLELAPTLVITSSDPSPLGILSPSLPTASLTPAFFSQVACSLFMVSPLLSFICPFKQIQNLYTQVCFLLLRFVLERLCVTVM
The settings on record: protein: recombinant; tags: N-terminal GST; dsDNA, one strand shown. The gist of the method:
as §1

Assay [7] has as its target T4, ETV2 (Homo sapiens, UniProt O00321 1-342).
T4 sequence: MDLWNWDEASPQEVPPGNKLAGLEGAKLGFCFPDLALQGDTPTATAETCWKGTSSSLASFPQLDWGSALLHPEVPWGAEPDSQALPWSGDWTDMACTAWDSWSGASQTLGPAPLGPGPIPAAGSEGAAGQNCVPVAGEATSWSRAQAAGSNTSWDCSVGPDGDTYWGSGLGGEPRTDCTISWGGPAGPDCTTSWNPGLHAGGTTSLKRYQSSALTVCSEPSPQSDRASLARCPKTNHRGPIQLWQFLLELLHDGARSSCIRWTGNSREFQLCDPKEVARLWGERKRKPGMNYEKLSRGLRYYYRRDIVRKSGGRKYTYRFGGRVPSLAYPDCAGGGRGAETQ
The settings on record: protein: recombinant; tags: N-terminal GST; dsDNA, one strand shown. The gist of the method: as §1

For assay [8], the target named is T5, ELF3 (Homo sapiens, UniProt P78545 1-371).
T5 sequence: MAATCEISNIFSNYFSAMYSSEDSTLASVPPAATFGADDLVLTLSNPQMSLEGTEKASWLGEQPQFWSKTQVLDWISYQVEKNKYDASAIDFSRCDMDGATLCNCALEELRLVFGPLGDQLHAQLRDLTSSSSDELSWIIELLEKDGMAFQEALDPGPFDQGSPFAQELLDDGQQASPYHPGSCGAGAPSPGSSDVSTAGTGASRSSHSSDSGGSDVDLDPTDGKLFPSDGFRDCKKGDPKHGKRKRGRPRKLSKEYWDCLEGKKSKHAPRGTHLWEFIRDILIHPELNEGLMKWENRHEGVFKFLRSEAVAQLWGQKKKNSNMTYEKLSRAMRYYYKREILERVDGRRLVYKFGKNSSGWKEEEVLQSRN
As to conditions: protein: recombinant; tags: N-terminal GST; dsDNA, one strand shown. The gist of the method:
as §1

In assay [9] the target is CRX (Homo sapiens, UniProt O43186 1-299). The settings on record: protein: recombinant; tags: N-terminal GST; dsDNA, one strand shown. The method in brief: as §1
CRX, sequence (O43186 whole entry): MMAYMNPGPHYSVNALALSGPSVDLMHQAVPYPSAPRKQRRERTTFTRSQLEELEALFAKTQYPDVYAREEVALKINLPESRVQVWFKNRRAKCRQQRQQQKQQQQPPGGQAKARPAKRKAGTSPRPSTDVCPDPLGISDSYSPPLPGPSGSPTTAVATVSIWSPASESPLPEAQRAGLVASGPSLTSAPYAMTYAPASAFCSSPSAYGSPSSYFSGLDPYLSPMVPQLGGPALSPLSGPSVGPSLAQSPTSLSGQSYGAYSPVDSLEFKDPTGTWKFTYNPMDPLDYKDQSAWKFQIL
Assay [10] addresses ETV1 (Homo sapiens, UniProt P50549 1-477). The settings on record: protein: recombinant; tags: N-terminal GST; dsDNA, one strand shown. The method in brief:
as §1

Assay [11] concerns the target T6, ERF (Homo sapiens, UniProt P50548 1-548).
T6 sequence: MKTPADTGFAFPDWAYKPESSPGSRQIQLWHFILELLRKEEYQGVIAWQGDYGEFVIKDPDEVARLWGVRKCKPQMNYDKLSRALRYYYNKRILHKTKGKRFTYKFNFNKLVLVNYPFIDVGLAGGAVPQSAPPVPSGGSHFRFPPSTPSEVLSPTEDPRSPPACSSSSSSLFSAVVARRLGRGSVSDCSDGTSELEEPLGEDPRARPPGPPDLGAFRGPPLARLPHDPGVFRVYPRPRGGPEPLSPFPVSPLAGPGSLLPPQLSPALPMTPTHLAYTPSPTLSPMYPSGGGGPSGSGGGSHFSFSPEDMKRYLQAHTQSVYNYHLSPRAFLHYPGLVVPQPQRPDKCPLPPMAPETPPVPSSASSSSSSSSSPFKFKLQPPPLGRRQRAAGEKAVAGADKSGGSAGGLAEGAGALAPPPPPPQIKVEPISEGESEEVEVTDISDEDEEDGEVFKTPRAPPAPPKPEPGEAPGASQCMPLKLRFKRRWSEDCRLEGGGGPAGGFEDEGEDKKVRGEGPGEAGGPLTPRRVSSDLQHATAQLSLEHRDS
The settings on record: protein: recombinant; tags: N-terminal GST; dsDNA, one strand shown. The gist of the method: as §1

Assay [12] addresses T7, ETV3L (Homo sapiens, UniProt Q6ZN32 1-361).
T7 sequence: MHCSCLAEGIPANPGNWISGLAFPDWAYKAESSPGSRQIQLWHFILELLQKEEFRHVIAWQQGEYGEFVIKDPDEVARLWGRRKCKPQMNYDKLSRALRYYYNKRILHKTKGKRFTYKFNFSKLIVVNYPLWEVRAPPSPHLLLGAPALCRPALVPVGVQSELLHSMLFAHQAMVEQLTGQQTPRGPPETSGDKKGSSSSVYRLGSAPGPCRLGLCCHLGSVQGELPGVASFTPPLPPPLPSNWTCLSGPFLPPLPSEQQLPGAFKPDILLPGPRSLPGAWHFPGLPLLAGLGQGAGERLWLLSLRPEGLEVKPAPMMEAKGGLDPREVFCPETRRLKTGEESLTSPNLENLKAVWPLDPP
The settings on record: protein: recombinant; tags: N-terminal GST; dsDNA, one strand shown. The gist of the method: as §1

Assay [13] addresses T8, ETS2 (Homo sapiens, UniProt P15036 1-469).
T8 sequence: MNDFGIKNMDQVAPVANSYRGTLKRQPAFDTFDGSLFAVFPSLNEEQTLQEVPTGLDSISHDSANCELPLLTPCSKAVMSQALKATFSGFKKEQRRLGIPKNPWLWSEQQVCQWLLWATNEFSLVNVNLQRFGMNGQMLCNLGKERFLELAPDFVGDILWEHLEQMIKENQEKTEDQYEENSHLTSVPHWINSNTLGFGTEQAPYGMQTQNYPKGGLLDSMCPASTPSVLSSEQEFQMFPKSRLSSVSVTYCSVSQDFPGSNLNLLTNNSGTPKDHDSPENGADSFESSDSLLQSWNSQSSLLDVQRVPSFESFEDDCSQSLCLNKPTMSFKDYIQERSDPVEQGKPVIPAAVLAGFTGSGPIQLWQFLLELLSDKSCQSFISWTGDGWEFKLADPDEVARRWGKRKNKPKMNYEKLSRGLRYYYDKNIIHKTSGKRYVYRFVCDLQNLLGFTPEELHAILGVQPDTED
The settings on record: protein: recombinant; tags: N-terminal GST; dsDNA, one strand shown. The method in brief:
as §1

Assay [14] addresses T9, SPDEF (Homo sapiens, UniProt O95238 1-335).
T9 sequence: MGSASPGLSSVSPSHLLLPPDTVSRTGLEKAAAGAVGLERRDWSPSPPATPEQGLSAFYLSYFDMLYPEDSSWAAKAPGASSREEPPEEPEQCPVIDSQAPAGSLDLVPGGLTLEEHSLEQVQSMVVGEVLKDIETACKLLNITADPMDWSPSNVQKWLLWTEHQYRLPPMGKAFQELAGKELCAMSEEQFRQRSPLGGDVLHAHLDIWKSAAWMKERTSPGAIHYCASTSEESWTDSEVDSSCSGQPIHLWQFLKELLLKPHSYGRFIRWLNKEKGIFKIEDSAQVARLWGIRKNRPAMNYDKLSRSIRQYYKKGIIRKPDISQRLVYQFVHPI
The settings on record: protein: recombinant; tags: N-terminal GST; dsDNA, one strand shown. The method in brief: as §1

The target of assay [15] is T10, ETV7 (Homo sapiens, UniProt Q9Y603 1-341).
T10 sequence: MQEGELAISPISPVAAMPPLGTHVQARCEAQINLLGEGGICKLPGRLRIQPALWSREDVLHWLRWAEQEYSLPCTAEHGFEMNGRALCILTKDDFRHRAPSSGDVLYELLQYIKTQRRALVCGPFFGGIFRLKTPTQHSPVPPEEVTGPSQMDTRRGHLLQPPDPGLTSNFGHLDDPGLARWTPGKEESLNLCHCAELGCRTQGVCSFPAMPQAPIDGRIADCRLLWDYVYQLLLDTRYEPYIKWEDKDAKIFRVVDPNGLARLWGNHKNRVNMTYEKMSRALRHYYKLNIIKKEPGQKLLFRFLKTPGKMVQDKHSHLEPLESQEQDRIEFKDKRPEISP
As to conditions: protein: recombinant; tags: N-terminal GST; dsDNA, one strand shown. The method in brief: as §1

In assay [16] the target is T11, ELF5 (Homo sapiens, UniProt Q9UKW6-2 1-255).
T11 sequence: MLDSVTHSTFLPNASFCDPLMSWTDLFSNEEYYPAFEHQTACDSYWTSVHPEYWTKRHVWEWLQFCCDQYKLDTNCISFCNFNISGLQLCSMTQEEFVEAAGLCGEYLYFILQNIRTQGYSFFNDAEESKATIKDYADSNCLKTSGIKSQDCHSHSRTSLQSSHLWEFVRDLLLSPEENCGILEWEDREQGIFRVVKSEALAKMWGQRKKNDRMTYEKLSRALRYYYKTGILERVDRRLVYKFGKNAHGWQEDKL
As to conditions: protein: recombinant; tags: N-terminal GST; dsDNA, one strand shown. The gist of the method:
as §1

Assay [17] has as its target T12, ETV3 (Homo sapiens, UniProt P41162-2 1-143).
T12 sequence: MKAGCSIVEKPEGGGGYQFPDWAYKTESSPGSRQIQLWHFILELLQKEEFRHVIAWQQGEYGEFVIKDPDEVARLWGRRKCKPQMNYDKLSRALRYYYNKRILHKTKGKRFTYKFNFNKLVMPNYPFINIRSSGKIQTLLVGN
As to conditions: protein: recombinant; tags: N-terminal GST; dsDNA, one strand shown. The method in brief: as §1

Assay [18] deals with ETV6 (Homo sapiens, UniProt P41212 1-452). The settings on record: protein: recombinant; tags: N-terminal GST; dsDNA, one strand shown. The method in brief: as §1
ETV6, sequence (P41212 whole entry): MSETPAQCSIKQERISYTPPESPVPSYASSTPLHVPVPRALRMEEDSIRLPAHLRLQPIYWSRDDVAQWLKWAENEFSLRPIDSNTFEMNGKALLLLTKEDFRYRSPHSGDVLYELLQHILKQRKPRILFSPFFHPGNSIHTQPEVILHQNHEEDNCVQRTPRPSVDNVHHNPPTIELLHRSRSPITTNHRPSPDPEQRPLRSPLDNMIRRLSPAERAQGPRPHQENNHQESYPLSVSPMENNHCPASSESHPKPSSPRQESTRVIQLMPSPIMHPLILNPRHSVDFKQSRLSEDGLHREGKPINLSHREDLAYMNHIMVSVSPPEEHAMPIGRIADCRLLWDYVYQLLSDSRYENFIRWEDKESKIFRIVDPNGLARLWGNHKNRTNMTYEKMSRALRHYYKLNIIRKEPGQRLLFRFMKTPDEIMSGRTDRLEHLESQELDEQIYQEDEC

ETV5, sequence (P41161 whole entry): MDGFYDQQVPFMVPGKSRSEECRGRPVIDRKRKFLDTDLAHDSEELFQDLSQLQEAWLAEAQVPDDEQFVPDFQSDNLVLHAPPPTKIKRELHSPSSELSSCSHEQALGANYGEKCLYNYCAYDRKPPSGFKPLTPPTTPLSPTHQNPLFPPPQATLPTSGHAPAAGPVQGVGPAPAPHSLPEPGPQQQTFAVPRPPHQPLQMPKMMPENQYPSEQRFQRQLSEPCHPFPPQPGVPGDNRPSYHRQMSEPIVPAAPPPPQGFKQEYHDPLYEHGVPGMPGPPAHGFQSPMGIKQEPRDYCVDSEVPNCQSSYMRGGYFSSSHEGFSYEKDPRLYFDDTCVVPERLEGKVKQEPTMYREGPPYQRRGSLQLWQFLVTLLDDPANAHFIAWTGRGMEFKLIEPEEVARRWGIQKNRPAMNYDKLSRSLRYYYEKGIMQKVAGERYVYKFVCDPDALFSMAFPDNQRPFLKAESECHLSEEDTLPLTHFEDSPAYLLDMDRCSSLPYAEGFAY
ELF4, sequence (Q99607 whole entry): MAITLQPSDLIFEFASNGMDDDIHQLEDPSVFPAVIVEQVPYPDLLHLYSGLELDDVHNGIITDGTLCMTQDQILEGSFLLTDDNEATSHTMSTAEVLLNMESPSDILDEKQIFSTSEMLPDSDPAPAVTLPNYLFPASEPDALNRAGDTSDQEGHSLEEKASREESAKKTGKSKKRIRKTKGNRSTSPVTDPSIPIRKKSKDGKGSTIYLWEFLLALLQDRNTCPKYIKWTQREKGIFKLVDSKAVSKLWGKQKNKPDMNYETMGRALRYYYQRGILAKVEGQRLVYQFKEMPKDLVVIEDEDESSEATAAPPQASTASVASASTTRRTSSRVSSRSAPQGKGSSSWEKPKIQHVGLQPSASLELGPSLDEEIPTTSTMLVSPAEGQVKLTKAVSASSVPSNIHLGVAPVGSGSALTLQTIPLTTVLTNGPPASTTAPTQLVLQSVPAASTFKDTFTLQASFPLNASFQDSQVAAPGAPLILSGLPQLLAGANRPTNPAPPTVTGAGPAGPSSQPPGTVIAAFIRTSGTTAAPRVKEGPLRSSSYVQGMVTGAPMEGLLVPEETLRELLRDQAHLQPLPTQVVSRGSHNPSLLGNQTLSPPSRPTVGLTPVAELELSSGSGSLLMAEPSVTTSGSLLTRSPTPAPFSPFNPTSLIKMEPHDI
ETV1, sequence (P50549 whole entry): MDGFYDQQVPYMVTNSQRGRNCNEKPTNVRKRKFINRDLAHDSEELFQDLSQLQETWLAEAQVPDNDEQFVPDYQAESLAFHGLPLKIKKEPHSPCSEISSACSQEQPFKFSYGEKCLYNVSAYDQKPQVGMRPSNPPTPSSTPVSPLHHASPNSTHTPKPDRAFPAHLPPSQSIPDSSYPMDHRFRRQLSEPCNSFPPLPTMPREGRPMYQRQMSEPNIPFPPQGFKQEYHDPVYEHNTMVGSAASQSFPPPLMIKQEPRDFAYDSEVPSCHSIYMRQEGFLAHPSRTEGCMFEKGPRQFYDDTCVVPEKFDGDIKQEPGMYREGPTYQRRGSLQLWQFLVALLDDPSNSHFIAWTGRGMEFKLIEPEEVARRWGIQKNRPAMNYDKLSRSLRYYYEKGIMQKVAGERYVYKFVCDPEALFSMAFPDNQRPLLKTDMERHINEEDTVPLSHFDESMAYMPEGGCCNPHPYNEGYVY

Turning to GCTTGC, the binding signal in assay [1] is 1.2 fold enrichment (6-mer frequency, TF over GST control); in [2] it was 1.22 fold enrichment (6-mer frequency, TF over GST control); in assay [3], 1.1 fold enrichment (6-mer frequency, TF over GST control); in assay [4], 1.44 fold enrichment (6-mer frequency, TF over GST control); in assay [5], 1.09 fold enrichment (6-mer frequency, TF over GST control); in assay [6], 1.34 fold enrichment (6-mer frequency, TF over GST control). The binding signal in [7] is 1.31 fold enrichment (6-mer frequency, TF over GST control); in assay [8], 1.03 fold enrichment (6-mer frequency, TF over GST control); in assay [9] it was 1.14 fold enrichment (6-mer frequency, TF over GST control); in assay [10], 1.25 fold enrichment (6-mer frequency, TF over GST control); in assay [11], 1.24 fold enrichment (6-mer frequency, TF over GST control); in [12], 1.29 fold enrichment (6-mer frequency, TF over GST control). In addition, the binding signal was 1.24 fold enrichment (6-mer frequency, TF over GST control) in assay [13]; 1.22 fold enrichment (6-mer frequency, TF over GST control) in assay [14]; 1.21 fold enrichment (6-mer frequency, TF over GST control) in assay [15]; 1.03 fold enrichment (6-mer frequency, TF over GST control) in [16]; 1.19 fold enrichment (6-mer frequency, TF over GST control) in assay [17]; 1.15 fold enrichment (6-mer frequency, TF over GST control) in assay [18].
